This is part of a sample that, as a whole, favours compounds with a hit. Of some 83,000 tested, about 20% had one in any assay.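 Assay: single dose, 48 h. Readout: percent growth (0 = no net growth; negative = cell death). Active: <10.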 Values without a mark were called inactive. The source made the active and inactive calls.

Test systems include NCI-H23 lung; NCI-H226 lung; NCI-H322M lung; HOP-62 NSCLC; NCI-H460 lung; HOP-92 NSCLC; NCI-H522 lung; A549/ATCC NSCLC; 786-0 renal; COLO 205 colon.
Assay in all cases: NCI-60 one-dose screen, 48 h (100 = growth as untreated, 0 = no growth, -100 = all killed)
Holding throughout (settings): 10 µM unless noted

On to `COc1ccc(OC)c(NC(=O)c2cc(S(=O)(=O)N3CCc4ccccc43)ccc2OC)c1`, for which the growth is 86.7% with NCI-H23 lung; 92.1% with NCI-H226 lung; 109% with NCI-H322M lung; 100% in the experiment on HOP-62 NSCLC; 108% in the experiment on NCI-H460 lung; 74.5% with HOP-92 NSCLC. Besides, the growth with NCI-H522 lung is 78.6%; with A549/ATCC NSCLC, 78.9%; in the experiment with 786-0 renal, 89.8%; in the experiment on COLO 205 colon, 87.5%.

Take `O=P([O-])(O)OP(=O)([O-])O.[NH-][C@H]1CCCC[C@@H]1[NH-].[OH-].[OH-].[Pt+4]`: the growth in the experiment with NCI-H23 lung is 102%; in the experiment with NCI-H226 lung it was 108%; in the experiment with NCI-H322M lung it was 115%; in the experiment with HOP-62 NSCLC it was 111%; with NCI-H460 lung, 106%; in the experiment on HOP-92 NSCLC it was 114%. Moreover, the growth is 93.4% in the experiment with NCI-H522 lung, 92.1% in the experiment on A549/ATCC NSCLC, 107% in the experiment on 786-0 renal and 110% with COLO 205 colon.

Take `NC(=O)c1ccc2c(c1)OCO2`: the growth was 89.2% with NCI-H23 lung; 98.5% with NCI-H226 lung; 107% in the experiment on NCI-H322M lung; 112% with HOP-62 NSCLC; 109% in the experiment with NCI-H460 lung; 90.2% with HOP-92 NSCLC. Moreover, the growth in the experiment with NCI-H522 lung is 91.9%; with A549/ATCC NSCLC it was 105%; with 786-0 renal, 105%; with COLO 205 colon, 113%.

With `COC(=O)C(CC(=O)c1ccc(-c2ccccc2)cc1)c1ccccc1` (centres undefined), the growth was 76.6% in the experiment on NCI-H23 lung; 63.3% with NCI-H226 lung; 96.8% in the experiment with NCI-H322M lung; 75.1% in the experiment on HOP-62 NSCLC; 90% in the experiment on NCI-H460 lung; 68.3% in the experiment on HOP-92 NSCLC. Moreover, the growth was -0.151% (active) in the experiment with NCI-H522 lung, 76.6% with A549/ATCC NSCLC, 28.7% in the experiment with 786-0 renal and 36.7% in the experiment with COLO 205 colon.

Consider `O=C1OC(c2ccccc2)=N/C1=C\c1ccc([N+](=O)[O-])cc1`, for which the growth with NCI-H23 lung was 100%; in the experiment on NCI-H226 lung it was 93.6%; in the experiment with NCI-H322M lung, 96.2%; in the experiment with HOP-62 NSCLC, 90.1%; in the experiment with NCI-H460 lung it was 94.6%; with HOP-92 NSCLC, 87.1%. The growth in the experiment with NCI-H522 lung was 94.9%; with A549/ATCC NSCLC it was 120%; with 786-0 renal, 98.6%; with COLO 205 colon it was 109%.

`COc1ccc(/C=C(\C#N)c2ccc([N+](=O)[O-])cc2)c2ccccc12`: the growth in the experiment on NCI-H23 lung was 65.3%; in the experiment with NCI-H226 lung it was 16.1%; with NCI-H322M lung, 51.6%; with HOP-62 NSCLC, 27.1%; in the experiment with NCI-H460 lung, 64.6%; in the experiment on HOP-92 NSCLC, 50.1%. Besides, the growth in the experiment on NCI-H522 lung was 34%; in the experiment with A549/ATCC NSCLC, 48.7%; in the experiment on 786-0 renal it was 34.5%; in the experiment on COLO 205 colon, 81.4%.

With `COc1ccc(/C=C/C(=O)OCC(=O)NNC(=O)c2ccccc2)cc1OC`, the growth with NCI-H23 lung is 106%; with NCI-H226 lung, 103%; in the experiment on NCI-H322M lung it was 117%; in the experiment with HOP-62 NSCLC, 84.1%; with NCI-H460 lung, 110%; with HOP-92 NSCLC it was 79.3%. Moreover, the growth in the experiment on NCI-H522 lung was 104%; in the experiment on A549/ATCC NSCLC it was 99.2%; in the experiment on 786-0 renal, 99.8%; in the experiment on COLO 205 colon, 118%.

With `Nc1c(C(=O)Nc2cccc(C(F)(F)F)c2)sc2nc3c(cc12)C(O)CCC3` (centres undefined), the growth with NCI-H23 lung was 39.5%; in the experiment on NCI-H226 lung it was 56.3%; in the experiment with NCI-H322M lung, 27.2%; in the experiment on HOP-62 NSCLC it was 40.7%; with NCI-H460 lung it was 14.5%; with HOP-92 NSCLC, 67.2%. The growth is 19.3% in the experiment on NCI-H522 lung, 24.7% in the experiment with A549/ATCC NSCLC, 47.4% in the experiment with 786-0 renal and 9.16% (active) with COLO 205 colon.

Turning to `CC(Br)C(Br)c1cc2c(cc1Br)OCO2` (centres undefined), the growth with NCI-H23 lung was 96.4%; in the experiment on NCI-H226 lung, 99.3%; in the experiment on NCI-H322M lung it was 87.5%; in the experiment with HOP-62 NSCLC, 68%; in the experiment on NCI-H460 lung, 126%; with HOP-92 NSCLC, 106%. Besides, the figures for the growth in the experiment on NCI-H522 lung, with A549/ATCC NSCLC and in the experiment on COLO 205 colon were 87.2%, 72.4% and 90.2%, respectively.

With `COc1ccc(/C=C/C(=O)c2cccc(B(O)O)c2)cc1O`, the growth in the experiment with NCI-H23 lung was 61.9%; in the experiment on NCI-H226 lung, 91.5%; with NCI-H322M lung, 64%; with HOP-62 NSCLC, 40.5%; with NCI-H460 lung it was 13.8%; in the experiment with HOP-92 NSCLC it was 41.4%. The growth was 43.9% in the experiment with NCI-H522 lung, 59.1% with 786-0 renal and 98.3% with COLO 205 colon.

For the compound `COc1ccc(/C=C/C(=O)/C=C/c2cc3ccc(Cl)cc3[nH]c2=O)cc1`, the growth in the experiment on NCI-H23 lung is 81.1%; in the experiment with NCI-H226 lung, 81%; with NCI-H322M lung, 97.2%; in the experiment with HOP-62 NSCLC, 85.3%; in the experiment on NCI-H460 lung, 86.7%; in the experiment on HOP-92 NSCLC, 103%. Besides, the growth with NCI-H522 lung was 82.3%; with 786-0 renal, 94.9%; with COLO 205 colon, 90.5%.

As for `c1cncc(CNc2ccccc2-c2nnc(Nc3ccc4c(c3)OCCO4)o2)c1`, the growth in the experiment on NCI-H23 lung is 20.9%; in the experiment with NCI-H226 lung it was 7.4% (active); in the experiment with NCI-H322M lung it was 49.6%; with HOP-62 NSCLC, 32.5%; with NCI-H460 lung, 4.61% (active); in the experiment with HOP-92 NSCLC it was 136%. For the same compound, the growth in the experiment on NCI-H522 lung is -28.3% (active); with 786-0 renal, 42.4%; in the experiment on COLO 205 colon it was -21.9% (active).

As for `Clc1nc(-c2cccnc2)nc2sc3c(c12)CCCCCC3`, the growth in the experiment with NCI-H23 lung is 99.5%; with NCI-H226 lung, 98.6%; in the experiment with NCI-H322M lung, 102%; in the experiment with HOP-62 NSCLC, 97.5%; in the experiment on NCI-H460 lung, 107%; with HOP-92 NSCLC, 86.2%. Also, the results for the growth in the experiment with NCI-H522 lung, in the experiment on 786-0 renal and in the experiment on COLO 205 colon were 85.7%, 101% and 107%, respectively.

`CC(=O)N1Cc2ccccc2C(C)Cc2cc(Cl)ccc21` (centres undefined): the growth in the experiment on NCI-H23 lung is 106%; in the experiment on NCI-H226 lung, 117%; in the experiment on NCI-H322M lung, 97.9%; in the experiment on HOP-62 NSCLC, 102%; in the experiment with NCI-H460 lung, 105%; in the experiment with HOP-92 NSCLC, 99.3%. In addition, the growth in the experiment with NCI-H522 lung is 95.8%; with 786-0 renal it was 95.9%; with COLO 205 colon, 117%.

For the origin of these results see PubChem BioAssay (NCI).
